Some test systems named below: MOLT-4 leukemia; SR leukemia; RPMI-8226 leukemia; OVCAR-8 ovarian; OVCAR-4 ovarian; SK-OV-3 ovarian; IGROV1 ovarian; OVCAR-3 ovarian; HS 578T breast; NCI/ADR-RES ovarian; T-47D breast; BT-549 breast; MDA-MB-435 melanoma; SW-620 colon; MCF7 breast; HCT-116 colon; HCC-2998 colon; KM12 colon; OVCAR-5 ovarian.
What all share (assay): NCI-60 one-dose screen, 48 h (100 = growth as untreated, 0 = no growth, -100 = all killed)
Holding throughout (conditions): 10 µM unless noted

Our source for the growth values is PubChem BioAssay (NCI).

The panel holds about 83,000 compounds, 20% with a hit somewhere; the sample as a whole holds those more often.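 Compound tested at a single concentration for 48 hours in 96-well plates; a percent growth value below 10 was scored as active.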 Values without a mark were called inactive. Activity calls are given as the source filed them.

Consider `CC(=O)OC1CCC2(C)C(CCC3C2CC(=O)C2(C)C3CC(Sc3ccc(N(CCCl)CCCl)cc3)C2C(C)=O)C1` (stereo not given), for which the growth in the test on MOLT-4 leukemia is 77.3%; in the test with SR leukemia, 51.5%; with RPMI-8226 leukemia it was 49%; in the test with OVCAR-8 ovarian, 84.1%; in the test on OVCAR-4 ovarian it was 84.4%; in the test on SK-OV-3 ovarian it was 113%. For the same compound, the growth with IGROV1 ovarian is 116%; with OVCAR-3 ovarian, 99.6%; with HS 578T breast, 110%; in the test on NCI/ADR-RES ovarian it was 74.7%; in the test with T-47D breast, 66.7%; in the test with BT-549 breast, 80.8%. For the same compound, the growth in the test on MDA-MB-435 melanoma is 105%; in the test with SW-620 colon, 68.4%; with MCF7 breast it was 74.2%; with HCT-116 colon it was 72%; in the test with HCC-2998 colon it was 87.2%; in the test on KM12 colon it was 32.6%.
For `CN(CCCCN(C)CCOS(C)(=O)=O)CCOS(C)(=O)=O`, the growth in the test with MOLT-4 leukemia is 28%; with SR leukemia, 12.1%; with RPMI-8226 leukemia, 90.8%; in the test on OVCAR-8 ovarian, 72.6%; in the test on SK-OV-3 ovarian it was 86.7%; in the test on IGROV1 ovarian, 65.8%. Besides, the growth with OVCAR-3 ovarian is 103%; in the test on HS 578T breast it was 95.3%; in the test with NCI/ADR-RES ovarian it was 76.3%; with T-47D breast, 81.1%; in the test on MDA-MB-435 melanoma it was 101%; in the test on SW-620 colon it was 74.1%. Moreover, the growth with MCF7 breast is 71.2%; with HCT-116 colon, 81.4%; with HCC-2998 colon, 58.4%; in the test on KM12 colon, 95.1%.
As to `C=CC12CCN(CC1)C(C(O)c1ccnc3ccc(OC)cc13)C2` (stereo not given), the growth in the test with MOLT-4 leukemia was 67.8%; in the test on SR leukemia, 37.1%; with RPMI-8226 leukemia, 4.37% (active); in the test with OVCAR-8 ovarian it was 92.3%; with OVCAR-4 ovarian, 76.9%; with SK-OV-3 ovarian it was 89.2%. In addition, the growth in the test with IGROV1 ovarian is 81.4%; in the test on OVCAR-3 ovarian, 93.7%; in the test with HS 578T breast, 90.4%; with NCI/ADR-RES ovarian it was 91.8%; in the test on T-47D breast it was 82.5%; in the test on BT-549 breast it was 103%. Besides, the growth with MDA-MB-435 melanoma is 56.5%; in the test on SW-620 colon, 88.9%; in the test with MCF7 breast, 66.5%; in the test with HCT-116 colon, 60.5%; in the test on HCC-2998 colon, -34.8% (active).
`COc1ccc2nc(NC(=O)COc3cc(/C=C\c4cc(OC)c(OC)c(OC)c4)ccc3OC)sc2c1`: the growth is 12.9% in the test with MOLT-4 leukemia; 28% in the test on SR leukemia; 20.9% with RPMI-8226 leukemia; 24% with OVCAR-8 ovarian; 49% in the test with OVCAR-4 ovarian; 8.6% (active) in the test with SK-OV-3 ovarian. The growth in the test with OVCAR-3 ovarian is -39% (active); in the test with HS 578T breast, -5.92% (active); with NCI/ADR-RES ovarian, -5.38% (active); in the test on T-47D breast, 19.9%; in the test on BT-549 breast, 55.4%; with MDA-MB-435 melanoma, -45.1% (active). The growth in the test on SW-620 colon is 25.5%; in the test on MCF7 breast, 16.9%; in the test with HCT-116 colon it was 12.6%; in the test with HCC-2998 colon, 45.5%; in the test with KM12 colon, 16.8%.
Regarding `COC(=O)C1OC(Oc2ccc(N(CCCl)CCCl)cc2)C(OC(C)=O)C(OC(C)=O)C1OC(C)=O` (stereo not given), the growth with MOLT-4 leukemia is 37.3%; with SR leukemia it was 4.19% (active); in the test with RPMI-8226 leukemia, 96.6%; with OVCAR-8 ovarian it was 84.8%; in the test on OVCAR-4 ovarian, 87.7%; with SK-OV-3 ovarian, 96.7%. The growth is 102% in the test on HS 578T breast; 92.9% with NCI/ADR-RES ovarian; 77.4% in the test on T-47D breast; 95.3% with BT-549 breast; 93.2% in the test on MDA-MB-435 melanoma; 75.4% with SW-620 colon. Besides, the growth was 57.8% in the test on MCF7 breast, 88.6% in the test with HCT-116 colon and 96% in the test on HCC-2998 colon.
Regarding `CC(C)CCC1(CCCl)C(=O)NC(=O)NC1=O`, the growth was 112% in the test with MOLT-4 leukemia; 102% in the test on SR leukemia; 103% with RPMI-8226 leukemia; 101% with OVCAR-8 ovarian; 99.4% in the test with OVCAR-4 ovarian; 102% with SK-OV-3 ovarian. Further, the growth was 108% in the test with IGROV1 ovarian; 116% in the test on OVCAR-3 ovarian; 106% in the test on HS 578T breast; 102% in the test on NCI/ADR-RES ovarian; 105% in the test with T-47D breast; 102% in the test on BT-549 breast. Also, the growth was 97% in the test with MDA-MB-435 melanoma; 98.9% with SW-620 colon; 96.4% in the test with MCF7 breast; 100% in the test with HCT-116 colon; 107% with HCC-2998 colon; 108% in the test on KM12 colon.
As for `CC(=O)/C=C/c1ccc2c(c1)OCO2`, the growth in the test with MOLT-4 leukemia is 103%; in the test with SR leukemia, 98.3%; in the test on RPMI-8226 leukemia it was 91.5%; in the test on OVCAR-5 ovarian, 106%; in the test with OVCAR-4 ovarian, 104%; in the test with SK-OV-3 ovarian, 106%. The growth was 118% in the test on IGROV1 ovarian; 109% in the test on OVCAR-3 ovarian; 106% in the test with HS 578T breast; 113% with NCI/ADR-RES ovarian; 107% with T-47D breast; 100% in the test with BT-549 breast. For the same compound, the growth was 85.7% in the test on MDA-MB-435 melanoma; 106% in the test on SW-620 colon; 101% in the test on MCF7 breast; 99.3% in the test with HCT-116 colon; 109% in the test with HCC-2998 colon; 109% in the test on KM12 colon.
As to `CC1CN1CCCCN1CC1C` (stereo not given), the growth with MOLT-4 leukemia was 86.2%; in the test with SR leukemia, 81.5%; in the test with RPMI-8226 leukemia it was 94.4%; in the test with OVCAR-8 ovarian it was 102%; with OVCAR-4 ovarian, 112%; in the test on SK-OV-3 ovarian it was 103%. In addition, the growth in the test with IGROV1 ovarian was 107%; with OVCAR-3 ovarian, 103%; in the test with NCI/ADR-RES ovarian it was 108%; with T-47D breast, 101%; with BT-549 breast it was 103%; in the test with MDA-MB-435 melanoma it was 111%. The growth was 105% in the test on SW-620 colon, 93.8% with MCF7 breast, 94.2% in the test on HCC-2998 colon and 104% in the test on KM12 colon.
